This note sets out measurements from PubChem BioAssay (NCI).

Assay [1] is described as follows: NCI Yeast Anticancer Drug Screen. Data for the rad50 strain (AID 155).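 Further: 0% = growth of vehicle-only cultures of the same strain.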 Conditions: S. cerevisiae rad50 strain growth inhibition; at 50.0 µM; hits give high values. Put shortly: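 Readout: growth inhibition relative to vehicle-treated cultures. Compound exposure was carried out in a genetically defined yeast strain deficient in DNA damage repair.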
Assay [2] in a line: NCI Yeast Anticancer Drug Screen. Data for the mec2-1 strain (AID 157). Conditions: S. cerevisiae mec2-1 strain, at 50.0 µM, hits give high values. Put shortly:
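Test agents were screened against the mec2-1 yeast strain, with defined DNA repair or cell cycle alteration. Growth was scored as inhibition against vehicle-only controls.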

Assay [3] is described as follows: NCI Yeast Anticancer Drug Screen. Data for the sgs1 mgt1 strain (AID 161).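 Further: 0% = growth of cultures given vehicle only.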 The note with it: S. cerevisiae sgs1 mgt1 strain, at 50.0 µM, hits give high values. Summed up: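 Inhibition of yeast growth, normalised to vehicle-treated controls, is reported for a strain bearing genetic alterations in DNA damage repair.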
Assay [4] in a line: NCI Yeast Anticancer Drug Screen. Data for the cln2 rad14 strain (AID 165).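 Further: 0% = growth equal to vehicle treated cultures.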 Conditions: S. cerevisiae cln2 rad14 strain, at 50.0 µM, hits give high values. Put shortly:
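Growth of compound-exposed yeast (cln2 rad14 genotype) measured and expressed as inhibition relative to vehicle.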

Assay [5] in a line: NCI Yeast Anticancer Drug Screen. Data for the bub3 strain (AID 167). Conditions: S. cerevisiae bub3 mutant strain, at 50.0 µM, hits give high values. Summed up: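 Readout: yeast growth inhibition, expressed relative to vehicle-only wells. The test organism is a mutant strain from a panel with lesions in DNA repair or checkpoint genes.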
The nature of assay [6]: NCI Yeast Anticancer Drug Screen. Data for the mlh1 rad18 strain (AID 175). Conditions: S. cerevisiae mlh1 rad18 strain growth inhibition; at 50.0 µM; hits give high values. Put shortly: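 In this whole-cell yeast screen, a strain with altered DNA damage repair is challenged with compound, and its growth is measured against matched vehicle-treated controls.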

About 79,000 compounds went through this panel and 15% of them were active in at least one assay; those are over-represented in the sample as a whole. A number with no mark means an inactive call. Calls of active or inactive are those of the source. No stated cut-off is given here; in the data, active means growth inhibition above about 70%; inactive means the rest.

As to `O=C=Nc1ccc([N+](=O)[O-])cc1`, the growth inhibition was -0.9% in assay [1]; 15.7% in assay [2]; 1.2% in assay [3]; -20.6% in assay [4]; 32.9% in assay [5]; -8.75% in assay [6].
Take `CC(C)(C)C1CC[C@H]2c3c([nH]c4ccc(Br)cc34)[C@H]3C(=O)N(c4ccccc4)C(=O)[C@H]3[C@H]2C1` (stereo partly specified): the growth inhibition in assay [1] was 18.4%; in assay [2] it was -2.7%; in assay [3] it was 27.2%; in assay [4], 29.4%; in assay [5], -0.15%; in assay [6] it was 12.6%.
Take `CCOC(=O)C(NCc1cccc(C(F)(F)F)c1)(NC(=O)c1ccccc1)C(F)(F)F` (stereo unspecified): the growth inhibition in assay [1] was 12.2%; in assay [2] it was -0.95%; in assay [3], -1.95%; in assay [4] it was 17.9%; in assay [5], 8.4%; in assay [6] it was 25%.
On to `NC(=O)N/N=C(/c1nc2ccc([N+](=O)[O-])cc2[nH]c1=O)C(O)c1ccco1` (stereo unspecified), for which the growth inhibition in assay [1] was 5.35%; in assay [2], -9.65%; in assay [3] it was -11.1%; in assay [4], 19.8%; in assay [5], -19%; in assay [6], 3.5%.
On to `COC(=O)C(C(Br)C(=O)c1ccccc1)C(c1ccccc1)[N+](=O)[O-]` (stereo unspecified), for which the growth inhibition in assay [1] was 68.7%; in assay [2] it was 85.3% (active); in assay [3] it was 54.1%; in assay [4], 2.3%; in assay [5], 85.9% (active); in assay [6], 94.5% (active).
For `CC(=O)Nc1ccc2c(c1)Cc1cc(NC(C)=O)c(Cl)cc1-2`, the growth inhibition in assay [1] was 3.15%; in assay [2] it was 11.9%; in assay [3], -1.45%; in assay [4], 7.95%; in assay [5] it was -2.35%; in assay [6], -1.2%.
As to `COc1ccccc1NC(=S)N/N=C(/c1ccccc1)c1ccccn1`, the growth inhibition in assay [1] was -50.9%; in assay [2], 22.6%; in assay [3] it was 17.4%; in assay [4] it was 15.1%; in assay [5], 20.2%; in assay [6] it was 10.6%.
In the case of `COc1cc(C)ccc1C(=O)C[n+]1ccc2ccccc2c1`, the growth inhibition is -41.3% in assay [1]; -1.35% in assay [2]; -25.9% in assay [3]; -56.1% in assay [4]; -1.55% in assay [5]; -2.5% in assay [6].
For `O=[N+]([O-])c1ccc2c(c1)C(=Nc1ccccc1)c1cc([N+](=O)[O-])cc([N+](=O)[O-])c1-2`, the growth inhibition is 8.3% in assay [1]; 5.65% in assay [2]; 19.1% in assay [3]; 21.1% in assay [4]; 3.5% in assay [5]; 13.4% in assay [6].
`O=C(O)CCCC1CCC2NC(=O)NC2C1` (stereo unspecified): the growth inhibition in assay [1] is 1.55%; in assay [2] it was 5.15%; in assay [3], -5.45%; in assay [4], 6.4%; in assay [5], 16.5%; in assay [6], -6%.
For `Cc1cccc(O)c1O`, the growth inhibition in assay [1] was 25.2%; in assay [2], 0.15%; in assay [3], 23.1%; in assay [4], -0.2%; in assay [5], 16.8%; in assay [6], 20.4%.
Take `CCCC(P(=O)(c1ccccc1)c1ccccc1)[P+](CC)(c1ccccc1)c1ccccc1` (stereo unspecified): the growth inhibition in assay [1] was 84.6% (active); in assay [2], 78.2% (active); in assay [3], 85.9% (active); in assay [4] it was 54.6%; in assay [5], 81.7% (active); in assay [6], 77.8% (active).
On to `CCOC(CN=CC1CCC=CO1)OCC` (stereo unspecified), for which the growth inhibition was 10.9% in assay [1]; -5.35% in assay [2]; 2.85% in assay [3]; -1.55% in assay [4]; -1.5% in assay [5]; 6.65% in assay [6].
For the compound `Cn1c2c(F)cccc2c(=O)c2c(O)cc3c(c21)C=CC(C)(C)O3`, the growth inhibition in assay [1] was -24.6%; in assay [2], -22.2%; in assay [3], -27.4%; in assay [4], -17.9%; in assay [5], -18.6%; in assay [6], -19.7%.
For the compound `CCOC1(NC(=O)N(C)C)C2CCCC21` (stereo unspecified), the growth inhibition in assay [1] is 3.4%; in assay [2], -4.15%; in assay [3], -0.1%; in assay [4] it was -29.9%; in assay [5] it was 2.1%; in assay [6], -6.5%.
As for `Clc1ccc2nc(/C=C/c3ccccc3)cnc2c1`, the growth inhibition was 14.6% in assay [1]; 11.2% in assay [2]; 13.3% in assay [3]; 8.9% in assay [4]; 14.1% in assay [5]; 22.5% in assay [6].
In the case of `CC([N+](=O)[O-])S(=O)(=O)c1ccccc1` (stereo unspecified), the growth inhibition in assay [1] was 3.55%; in assay [2] it was -20.1%; in assay [3] it was -10.4%; in assay [4], -7.45%; in assay [5], -2.95%; in assay [6], 5.5%.
As for `CCOC(=O)C1CC(=O)NC(N)=N1` (stereo unspecified), the growth inhibition in assay [1] was -12.6%; in assay [2], -29.4%; in assay [3], -13.6%; in assay [4], -7.95%; in assay [5], -8.2%; in assay [6], -14.2%.
With `CC(=O)OCc1cc(OC(C)=O)cnc1COC(C)=O`, the growth inhibition in assay [1] was -9.25%; in assay [2], -24.6%; in assay [3], -17.4%; in assay [4], -19.2%; in assay [5], -7.85%; in assay [6], -36.2%.
In the case of `CC(=O)NC(CCCNC(=O)N(CCCl)N=O)C(=O)NCc1ccccc1` (stereo unspecified), the growth inhibition was -1.85% in assay [1]; -16.5% in assay [2]; 1.75% in assay [3]; 23.3% in assay [4]; 2.65% in assay [5]; -13.6% in assay [6].
Consider `CC(=O)OC1COC(n2cnc3c(N)ncnc32)C(OC(C)=O)C1OC(C)=O` (stereo unspecified), for which the growth inhibition in assay [1] was 5.3%; in assay [2], -5.15%; in assay [3] it was 2.3%; in assay [4] it was -26.1%; in assay [5], 1.2%; in assay [6] it was -4.2%.
